Screens deposited in PubChem by National Center for Advancing Translational Sciences (NCATS).
JMJD2A Tudor: inhibitors of human JMJD2A Tudor domain. Potency, µM (highest dose often 114 µM), usual class: inhibitors. AID 504339. AlphaScreen JMJD2A-Tudor / H3K4me3 peptide binding. actives 4.4% (n = 390,000). O75164; also: nearly all actives have a fitted effect of over 50% in size
Target sequence (O75164 whole entry, looked up, the tested form may be a part): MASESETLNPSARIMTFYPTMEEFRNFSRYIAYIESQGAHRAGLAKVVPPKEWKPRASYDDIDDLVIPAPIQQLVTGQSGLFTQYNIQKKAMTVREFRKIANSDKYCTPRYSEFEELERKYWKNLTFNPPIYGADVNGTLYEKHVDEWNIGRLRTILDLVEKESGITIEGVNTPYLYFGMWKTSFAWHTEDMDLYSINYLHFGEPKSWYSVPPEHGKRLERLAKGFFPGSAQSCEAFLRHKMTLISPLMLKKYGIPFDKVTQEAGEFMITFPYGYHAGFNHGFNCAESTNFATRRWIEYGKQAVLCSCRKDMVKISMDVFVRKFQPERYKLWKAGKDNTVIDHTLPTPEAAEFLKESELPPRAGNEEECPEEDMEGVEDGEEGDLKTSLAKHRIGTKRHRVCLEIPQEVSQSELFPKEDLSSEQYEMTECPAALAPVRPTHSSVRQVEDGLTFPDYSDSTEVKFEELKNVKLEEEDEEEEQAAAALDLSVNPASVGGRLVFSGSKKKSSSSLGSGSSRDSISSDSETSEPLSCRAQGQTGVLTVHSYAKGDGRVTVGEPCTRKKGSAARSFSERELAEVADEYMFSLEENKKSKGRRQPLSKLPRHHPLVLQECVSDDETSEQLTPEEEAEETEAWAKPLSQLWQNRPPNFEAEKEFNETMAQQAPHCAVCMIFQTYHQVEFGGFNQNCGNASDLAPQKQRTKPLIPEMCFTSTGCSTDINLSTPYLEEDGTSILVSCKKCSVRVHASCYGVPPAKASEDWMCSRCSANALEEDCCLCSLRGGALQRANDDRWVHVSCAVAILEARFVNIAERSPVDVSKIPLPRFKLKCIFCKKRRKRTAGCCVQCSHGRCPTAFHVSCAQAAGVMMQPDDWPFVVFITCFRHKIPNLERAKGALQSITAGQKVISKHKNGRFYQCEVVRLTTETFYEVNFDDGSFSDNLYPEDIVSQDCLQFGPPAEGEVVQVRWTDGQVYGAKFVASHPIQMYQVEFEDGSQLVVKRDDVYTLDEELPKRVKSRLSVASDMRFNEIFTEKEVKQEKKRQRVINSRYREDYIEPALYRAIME
BAZ2B block: inhibitors of human BAZ2B bromodomain; actives 4.4% (n = 360,000); Potency, µM (titrated, usually from 114 µM), usual class: inhibitors; AlphaScreen BAZ2B-H3K14Ac peptide displacement; Q9UIF8; also: nearly all actives have a fitted effect of over 60% in size
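BAZ2B (50 nM) with biotin-H3(5-23)K14Ac peptide (50 nM) in PBS pH 7.4, 0.01% Tween-20, preformed 30 min, then compound 30 min at room temperature; top concentration 110uM. AlphaScreen streptavidin donor/nickel chelate acceptor beads (10 ug/mL final), 20 min dark, signal read.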
GLS inhibitor: glutaminase GLS (human) inhibition; actives 0.21% (n = 410,000); GLS enzymatic activity, qHTS titration; AID 624170; Potency, µM (highest dose often 45.5 µM), hits mostly inhibitors; O94925
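hKGA; 45 mM KH2PO4 pH 8.2 + 0.02% Tween-20; cpd via pin tool; 1 mM Gln soln; GluOx/HRP/Amplex Red; RT 30 min; fluor. t0 & final.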
HP1b binding inh: inhibitors of HP1-beta chromodomain binding to methylated histone tails. Potency, µM (series often up to 114 µM), most hits filed as inhibitors. actives 0.56% (n = 390,000). AID 540317. AlphaScreen HP1-beta / biotin-H3K9me3 peptide binding. P83916; also: nearly all actives have a fitted effect of over 70% in size
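HP1-beta protein (50 nM final) preincubated 30 min at room temperature with biotinylated H3(1-18)K9me3 peptide (50 nM) in PBS pH 7.4, 0.01% Tween-20, then compound added for 30 min. AlphaScreen streptavidin donor/nickel chelate acceptor beads (10 ug/mL final), 30 min dark, luminescence read.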
G9a inh: G9a (human) methyltransferase inhibition | Q96KQ7 | G9a H3K9 monomethylation, AlphaScreen, 2 h | Potency, µM (highest dose often 102 µM), most hits filed as inhibitors | actives 8.8% (n = 350,000); also: nearly all actives have a fitted effect of over 75% in size
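Readings reflect AlphaScreen signal from monomethyl-H3K9 antibody detection. HMT at 20 nM; substrate b-H3K9 500 nM; cofactor SAM 20 uM; 2 h RT reaction; compounds tested as titrations in qHTS with 15 min preincubation.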
Of the large screens only hits and unclear results are named; the others gave an inactive call; ! = repeats disagree. Hits are enriched below; roughly 10% of the tested compounds scored in any of these assays. Calls follow the shape of the dose curve; as a rule, active = well fitted curve in the direction sought with a large enough effect; inconclusive = small, poorly fitted or top-dose-only effect, or another doubt; inactive = no such curve, though single readings can be large; an effect the other way counts as inactive or inconclusive.

O=[N+]([O-])c1cc(CN2CCCC2)c2cccnc2c1O	JMJD2A Tudor 12.6µM, BAZ2B block 5.01µM, HP1b binding inh inconclusive, G9a inh inconclusive
CC(C)Cc1ccc(-c2cc3nc(NCCCn4ccnc4)ccn3n2)cc1	none (no result: JMJD2A Tudor, BAZ2B block, HP1b binding inh, G9a inh)
C[C@@H]1C=C[C@](Cc2ccccc2)(C(=O)NCCc2c[nH]c3ccccc23)N1C(=O)c1ccccc1	JMJD2A Tudor inconclusive, BAZ2B block inconclusive, G9a inh 50µM
COc1cc(-c2cc(OC)c3c(C)oc(C)c3c(=O)c2)ccc1OC(=O)c1ccccc1Cl	JMJD2A Tudor inconclusive, BAZ2B block inconclusive, G9a inh inconclusive
O=C(Cc1ccccc1F)OCC(=O)N1CCN(C(=O)c2ccco2)CC1	none
COc1ccc(OC)c(S(=O)(=O)Nc2cccc(-c3ccc(N4CCCCC4)nn3)c2)c1	JMJD2A Tudor inconclusive, HP1b binding inh inconclusive, G9a inh 3.5µM
O=[N+]([O-])c1ccc(Nc2ccc(F)cc2)nc1	none
O=C1NC(c2ccccc2Cl)=N/C1=C/c1ccco1	BAZ2B block inconclusive (no result: G9a inh)
Cc1ccc(Nc2nnc(SCC(=O)c3ccc(Br)s3)s2)c(C)c1	G9a inh 11.2µM
COc1ccc(-c2nnc(SC(C(=O)c3c[nH]c4ccccc34)c3ccccc3)n2N)cc1OC (configuration not stated)	JMJD2A Tudor inconclusive, G9a inh 8.9µM
Cn1cccc1C(=O)N1CCC2(CC1)CCN(c1ccccc1)CC2	none (no result: JMJD2A Tudor, BAZ2B block, GLS inhibitor, HP1b binding inh)
Cc1cc(C)c(-c2csc(NC(=O)C3=NN(c4ccccc4)C(=O)CC3)n2)c(C)c1	G9a inh 28.2µM
COc1cc(OC)c(OC)cc1CNCc1ccco1	JMJD2A Tudor 2.82µM, BAZ2B block inconclusive, HP1b binding inh inconclusive, G9a inh 28.2µM
CN(C)CCN(C(=O)CCc1ccccc1)c1nc2c(F)cc(F)cc2s1	G9a inh 50.1µM (no result: BAZ2B block)
CCCn1nc(NC(=O)c2ccco2)c2cc3ccc(C)cc3nc21	none
CNC[C@@H]1Oc2cc(Br)ccc2S(=O)(=O)N([C@@H](C)CO)C[C@@H]1C	none (no result: JMJD2A Tudor, BAZ2B block, HP1b binding inh, G9a inh)
O=C(O)c1cccc(S(=O)(=O)Nc2ccccc2Cl)c1	none
CCn1cc(C(=O)O)c(=O)c2cc(F)c(N3CCN(C(=S)NC(=O)c4ccc(F)c(F)c4)CC3)cc21	G9a inh 50.1µM
O=C(COC(=O)CCS(=O)(=O)c1ccc(F)cc1)NC1CCCCC1	none
COCc1c(C(=O)N2CCN(S(=O)(=O)c3ccccc3Cl)CC2)oc2ccccc12	none
CCOC(=O)C1=CCN(S(=O)(=O)c2ccccc2F)C1c1ccc(Cl)c(Cl)c1 (configuration not stated)	none (no result: JMJD2A Tudor, BAZ2B block, HP1b binding inh, G9a inh)
Nc1cccc2c3c(oc12)CCCC3	G9a inh 39.8µM
C=CCNC(=S)NNC(=O)COc1ccc(Br)cc1	JMJD2A Tudor inconclusive, G9a inh 32µM
COC(=O)c1ccc(C(=O)N(CCN(C)C)c2nc3c(Cl)cccc3s2)cc1	G9a inh 56.2µM (no result: BAZ2B block)
CN(c1nccc(=O)[nH]1)C1CCN(c2nc3ccccc3n2Cc2ccc(F)cc2)CC1	none (no result: JMJD2A Tudor, BAZ2B block, HP1b binding inh)
N#Cc1ccccc1S(=O)(=O)N1CCN(CC(O)COc2ccccc2F)CC1 (configuration not stated)	JMJD2A Tudor 3.2µM, BAZ2B block 28µM, HP1b binding inh inconclusive, G9a inh 2.2µM
CSc1nsc(SCC(=O)NCc2ccccc2)n1	G9a inh 39.8µM
CC(C)N1C/C(=C/c2ccsc2)C(=O)/C(=C/c2ccsc2)C1	JMJD2A Tudor inconclusive, BAZ2B block 45µM, G9a inh inconclusive
CN(Cc1ccccc1)c1nc(-c2cccc([N+](=O)[O-])c2)nc2ccccc12	JMJD2A Tudor 31.6µM, GLS inhibitor inconclusive
CN(C)c1ccc(C=C2C=Cc3ccccc32)cc1	JMJD2A Tudor 14µM, HP1b binding inh inconclusive (no result: BAZ2B block, G9a inh)
Cc1nn(CC(=O)N2CCN(c3ccccc3)CC2)c(=O)c2cc3cc(F)ccc3n12	none
Cc1ccc(NC(=O)CSc2nnc(Cc3cccn3C)n2-c2ccc(F)cc2)c(C)c1	BAZ2B block inconclusive, G9a inh 28µM
CN1C=CC=C/C1=C1\SC(=S)N(CC(=O)O)C1=O	BAZ2B block 50µM, G9a inh 20µM
COc1ccccc1NCC(=O)N/N=C/c1cccnc1	none
CC(C)N1C(=O)S/C(=C/c2ccc(Sc3nc4ccccc4[nH]3)o2)C1=O	G9a inh 70.8µM
COc1cccc(NC(=O)Cn2c(=O)n(Cc3ccc(C(=O)NCc4ccc5c(c4)OCO5)cc3)c(=O)c3ccccc32)c1	none
COc1ccc(CCNC(=O)c2ccc(OCC(=O)N3CCOCC3)c(OC)c2)cc1OC	none (no result: G9a inh)
Cc1csc(C(C)N(C)C(=O)c2ccc(OC3CCN(Cc4ccccn4)CC3)cc2)n1 (configuration not stated)	BAZ2B block inconclusive, G9a inh 70.8µM
CCCCCCCN(c1ccccc1)[C@@H]1C[C@H]2CCCC(=O)N3CC[C@@H](C1)[C@@H]23	JMJD2A Tudor 44.7µM (no result: BAZ2B block, G9a inh)
COc1cc(/C=N/n2cnnc2)ccc1OCCOc1ccccc1	none
O=C(NCc1ccccn1)c1cc(-c2ccccc2)nc2ccccc12	none
CCCCCCSc1nnc2[nH]c(=O)cc(N)n12	none
CCCCc1cc(=O)oc2c(C)c(OCC(=O)NCC3CCC(C(=O)O)CC3)ccc12 (configuration not stated)	G9a inh 79.4µM
O=C(NCCCn1ccnc1)C(=O)NCC(c1ccco1)N1CCN(c2ccc(F)cc2)CC1 (configuration not stated)	G9a inh inconclusive (no result: BAZ2B block)
CSc1ccc(C(O)c2ncc(-c3ccccc3F)[nH]2)cc1 (configuration not stated)	none (no result: JMJD2A Tudor, BAZ2B block, HP1b binding inh, G9a inh)
CCOC(=O)N1CCC(NC(=O)c2cnn(-c3ccc(F)cc3)c2-n2cccc2)CC1	none
CCc1ccccc1N(C)C(=O)Cn1cnc2sc(C)c(S(=O)(=O)N3CCN(c4ncccn4)CC3)c2c1=O	none
CC(=O)NNc1cc(C)nc(N)n1	GLS inhibitor inconclusive (no result: G9a inh)
O=c1cc(CCl)nc2sc3ccccc3n12	JMJD2A Tudor 50µM, BAZ2B block 50µM, G9a inh inconclusive
